Experimental data as given in paper PMC4336329 (PLoS ONE, 2015).
Hit rate of the full screen: of about 310,000 compounds, about 2,200 (0.71%) showed an effect of 50% or more. Effects have a minus sign here. Shown is part of a subset that was picked to be rich in strong results.

Biological target: human ether-à-go-go-related gene (hERG) potassium channel (human, UniProt Q12809)
Test: primary screen, population patch clamp on CHO cells stably expressing hERG; higher = less effect of the substance

Sequence of human ether-à-go-go-related gene (hERG) potassium channel (Q12809 whole entry, looked up): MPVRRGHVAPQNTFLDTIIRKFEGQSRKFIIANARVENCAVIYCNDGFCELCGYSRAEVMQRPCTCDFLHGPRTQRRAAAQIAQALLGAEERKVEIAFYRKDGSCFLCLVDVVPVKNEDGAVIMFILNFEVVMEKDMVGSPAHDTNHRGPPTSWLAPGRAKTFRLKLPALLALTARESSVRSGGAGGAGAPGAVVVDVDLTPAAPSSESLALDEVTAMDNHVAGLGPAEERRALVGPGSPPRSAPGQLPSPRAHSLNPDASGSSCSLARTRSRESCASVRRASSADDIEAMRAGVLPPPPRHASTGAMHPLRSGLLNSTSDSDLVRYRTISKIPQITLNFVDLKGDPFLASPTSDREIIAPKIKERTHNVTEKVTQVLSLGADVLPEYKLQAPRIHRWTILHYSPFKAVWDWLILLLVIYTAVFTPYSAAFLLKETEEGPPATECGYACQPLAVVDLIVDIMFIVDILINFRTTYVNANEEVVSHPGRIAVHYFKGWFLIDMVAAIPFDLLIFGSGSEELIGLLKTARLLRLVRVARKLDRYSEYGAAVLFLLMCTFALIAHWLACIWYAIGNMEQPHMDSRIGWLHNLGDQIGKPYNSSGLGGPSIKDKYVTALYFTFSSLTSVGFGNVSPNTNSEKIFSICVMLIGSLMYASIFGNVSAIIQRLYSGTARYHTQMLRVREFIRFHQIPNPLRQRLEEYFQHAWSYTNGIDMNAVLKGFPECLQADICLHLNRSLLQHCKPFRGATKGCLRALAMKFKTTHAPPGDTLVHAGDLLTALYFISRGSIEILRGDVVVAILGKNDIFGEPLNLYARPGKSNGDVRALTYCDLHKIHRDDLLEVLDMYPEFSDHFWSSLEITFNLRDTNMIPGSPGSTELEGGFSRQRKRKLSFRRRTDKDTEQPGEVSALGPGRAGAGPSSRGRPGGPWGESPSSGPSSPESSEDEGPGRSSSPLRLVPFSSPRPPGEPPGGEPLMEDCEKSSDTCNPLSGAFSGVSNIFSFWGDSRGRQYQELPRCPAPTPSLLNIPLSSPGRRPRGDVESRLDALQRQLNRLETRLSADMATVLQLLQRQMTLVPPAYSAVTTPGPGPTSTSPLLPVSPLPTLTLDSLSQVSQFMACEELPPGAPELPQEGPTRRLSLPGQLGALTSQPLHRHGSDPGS

Going from `O=C(CNC(=O)c1ccccc1F)NCCc1ccc(Cl)cc1Cl` to `Cc1cccc(C(=O)NCCC(=O)NCc2ccccc2F)c1`, the “hERG current change (%, negative = inhibition) at 1uM” value falls from 7.52% to 5.88%.

First: O=C(NCc1n[nH]c(=S)n1-c1cccc(Cl)c1)c1ccc(S(=O)(=O)N2CCCCC2)cc1
Second: O=C(N/C(=C\c1ccc([N+](=O)[O-])cc1)C(=O)N1CCCCC1)c1ccccc1
The “hERG current change (%, negative = inhibition) at 1uM” value of the first is higher: 13.6% for the first, -73.2% for the second.

First: CCN(CC)S(=O)(=O)c1cccc(C(=O)Oc2cccc(NC(=O)c3cccs3)c2)c1
Second: CCN(CC)S(=O)(=O)c1ccc(/C=C/C(=O)OCC(=O)NNC(=O)c2ccc(OC)cc2)cc1
The “hERG current change (%, negative = inhibition) at 1uM” value of the first is lower: 7.05% for the first, 9.94% for the second.

Compared with `CC(=O)N1C(=O)C2(C(C#N)=C(N)Oc3c2c(C)nn3-c2ccccc2)c2ccccc21` (centres unmarked), `Cc1ccccc1[C@]1(C)ON(c2ccccc2C(F)(F)F)C1=O` is higher in “hERG current change (%, negative = inhibition) at 1uM” value: 11% for the first, 14.2% for the second.

First: COc1ccc(-n2nc(C(=O)NCC(=O)N3CCCCC3)c3ccccc3c2=O)c(OC)c1
Second: O=C(N/C(=C/c1ccccc1)C(=O)N1CCCCC1)c1ccc(Br)o1
The “hERG current change (%, negative = inhibition) at 1uM” value of the first is higher: 15.2% for the first, -0.572% for the second.

First: COc1ccc(N2CCN(CC(O)COC(C)(C)C)CC2)cc1.O=C(O)C(=O)O (centres unmarked)
Second: COc1ccc(N2CCN(CC(O)COC(c3ccc(F)cc3)c3ccc(F)cc3)CC2)cc1.O=C(O)C(=O)O (centres unmarked)
The “hERG current change (%, negative = inhibition) at 1uM” value of the first is higher: 12.5% for the first, -74% for the second.

First: OC(COC(c1ccccc1)c1ccccc1)CN1CCCCC1 (centres unmarked)
Second: Cc1ccc(C(OCC(O)CN2CCCCC2)c2ccccc2)cc1 (centres unmarked)
The “hERG current change (%, negative = inhibition) at 1uM” value of the first is higher: -18.5% for the first, -68.6% for the second.

Going from `Cc1ccc(C(OCC(O)CN2CCCCC2CO)c2ccccc2)cc1` (centres unmarked) to `O=C(O)C(=O)O.OCC1CCCCN1CC(O)COC(c1ccc(F)cc1)c1ccc(F)cc1` (centres unmarked), the “hERG current change (%, negative = inhibition) at 1uM” value falls from -39.7% to -60.9%.

Going from `COc1ccc(N2CCN(CC(O)COC(c3ccccc3)c3ccccc3)CC2)cc1` (centres unmarked) to `CCN1CCN(CC(O)COC(c2ccccc2)c2ccccc2)CC1` (centres unmarked), the “hERG current change (%, negative = inhibition) at 1uM” value rises from -14.2% to 7.15%.

First: O=C(O)C(=O)O.OC1CCCN(CC(O)COC(c2ccc(F)cc2)c2ccc(F)cc2)C1 (centres unmarked)
Second: O=C(O)C(=O)O.OC(COC(c1ccc(F)cc1)c1ccc(F)cc1)CN1CCCC1 (centres unmarked)
The “hERG current change (%, negative = inhibition) at 1uM” value of the first is higher: -14.2% for the first, -62% for the second.

Compared with `O=C(O)C(=O)O.OCCN1CCN(CC(O)COC(c2ccc(F)cc2)c2ccc(F)cc2)CC1` (centres unmarked), `O=C(O)C(=O)O.OC(COC(c1ccc(F)cc1)c1ccc(F)cc1)CN1CCCC(C(F)(F)F)C1` (centres unmarked) is higher in “hERG current change (%, negative = inhibition) at 1uM” value: -20.2% for the first, 14% for the second.

Compared with `NC(=O)c1cc(Cl)ccc1OCC(=O)N1CCCc2ccccc21`, `Cc1ccc(NC(=O)COC(=O)CN2C(=O)COc3ccccc32)cc1` is higher in “hERG current change (%, negative = inhibition) at 1uM” value: 11.4% for the first, 13.2% for the second.

First: S=c1[nH]nc(-c2ccc(Cl)cc2)n1-c1ccc2c(c1)OCCO2
Second: Cc1[nH]c2ccccc2c1-c1ccc(Cl)nn1
The “hERG current change (%, negative = inhibition) at 1uM” value of the first is lower: 7.4% for the first, 13.8% for the second.

First: CCN1C(=O)[C@H]2[C@@H](c3ccc(Cl)cc3)N3C(=O)CN(Cc4ccccc4)C(=O)[C@@]3(C)[C@H]2C1=O
Second: CS(=O)(=O)N(CC(=O)N1CCN(Cc2ccccc2)CC1)c1cccc(Cl)c1
The “hERG current change (%, negative = inhibition) at 1uM” value of the first is higher: 10.9% for the first, -23% for the second.

Compared with `CCCCCOc1ccc(/C=C/c2c([N+](=O)[O-])c(=O)n(C)c(=O)n2C)cc1`, `CCCCCOc1ccc(C(C)(O)C(CN2CCOCC2)c2ccccc2)cc1` (centres unmarked) is lower in “hERG current change (%, negative = inhibition) at 1uM” value: 12.2% for the first, -3.26% for the second.

First: O=c1[nH]cnc2sc(-c3ccccc3)cc12
Second: COc1ccc(S(=O)(=O)NCc2c(-c3ccccc3)noc2C)c(OC)c1
The “hERG current change (%, negative = inhibition) at 1uM” value of the first is higher: 6.92% for the first, 3.4% for the second.

Compared with `CC1CCN(C(CNS(=O)(=O)c2ccccc2)c2ccccc2)CC1` (centres unmarked), `OC(CN1CCN(Cc2ccccc2)CC1)c1ccccc1` (centres unmarked) is lower in “hERG current change (%, negative = inhibition) at 1uM” value: 3.61% for the first, 0.933% for the second.

Going from `CNC(=O)/C(=C\C=C\c1ccccc1)NC(=O)c1ccc([N+](=O)[O-])cc1` to `CC(C)(C)NC(=O)/C(=C\C=C\c1ccccc1)NC(=O)c1ccc([N+](=O)[O-])cc1`, the “hERG current change (%, negative = inhibition) at 1uM” value rises from -85% to 11.2%.

First: CN1CCN(C(=O)/C(=C/c2ccc(N(C)C)cc2)NC(=O)c2ccccc2)CC1
Second: CN1CCN(C(=O)/C(=C/c2ccc([N+](=O)[O-])cc2)NC(=O)c2ccccc2)CC1
The “hERG current change (%, negative = inhibition) at 1uM” value of the first is higher: 7.18% for the first, -90.4% for the second.

Going from `O=C(N/C(=C\c1ccccc1)C(=O)N1CCCCC1)c1ccc(Br)o1` to `O=C(N/C(=C\c1ccc([N+](=O)[O-])cc1)C(=O)N1CCCCC1)c1ccc(Br)o1`, the “hERG current change (%, negative = inhibition) at 1uM” value falls from -0.538% to -53.4%.

First: CN1CCN(C(=O)/C(=C/c2cccc([N+](=O)[O-])c2)NC(=O)c2ccccc2)CC1
Second: O=C(N/C(=C/c1cccc([N+](=O)[O-])c1)C(=O)N1CCCC1)c1ccccc1
The “hERG current change (%, negative = inhibition) at 1uM” value of the first is lower: -46.5% for the first, -0.775% for the second.

Going from `O=C(N/C(=C\c1ccccc1)C(=O)N1CCCCCC1)c1ccccc1` to `O=C(/C=C/c1ccccc1)N1CCN(C(=O)c2ccco2)CC1`, the “hERG current change (%, negative = inhibition) at 1uM” value falls from 21.1% to -13.1%.

Going from `CN(C)CCCNC(=O)/C(=C\C=C\c1ccccc1)NC(=O)c1ccc([N+](=O)[O-])cc1` to `CCc1ccccc1NC(=O)c1ccc(Cn2cc([N+](=O)[O-])cn2)cc1`, the “hERG current change (%, negative = inhibition) at 1uM” value rises from -42% to -3.78%.

First: CC(=O)c1ccc(N2CCCCCC2)c(F)c1
Second: CS(=O)(=O)N(CC(=O)N1CCCCCC1)c1cccc([N+](=O)[O-])c1
The “hERG current change (%, negative = inhibition) at 1uM” value of the first is lower: 0.156% for the first, 2.29% for the second.

First: COc1ccc(OCC(=O)NCCCNC(=O)COc2ccc(OC)cc2)cc1
Second: COc1ccc(CCNC(=O)CO/N=C/c2cc3c(cc2Br)OCO3)cc1OC
The “hERG current change (%, negative = inhibition) at 1uM” value of the first is lower: 4.68% for the first, 14.5% for the second.

Compared with `O=c1c2c3c(sc2nc2n1CCCCC2)CCC3`, `CN(C)c1ccc(NC(=O)CSc2nc3ccccc3c(=O)n2CC2CCCO2)cc1` (centres unmarked) is higher in “hERG current change (%, negative = inhibition) at 1uM” value: 10.9% for the first, 17.3% for the second.

Going from `O=S1(=O)[C@H]2C[C@@H]3C=C[C@]2(CN1Cc1ccc(C(F)(F)F)cc1)O3` to `O=[N+]([O-])c1ccc(C(O)CN2CCN(Cc3ccccc3)CC2)cc1` (centres unmarked), the “hERG current change (%, negative = inhibition) at 1uM” value falls from 4.34% to -73%.

Going from `CC(OC(=O)/C(C#N)=C/c1ccc(N(C)C)cc1)C(=O)NCc1ccco1` (centres unmarked) to `CCOC(=O)C(C(=O)OCC)C(Nc1cccc(Br)c1)c1ccccc1` (centres unmarked), the “hERG current change (%, negative = inhibition) at 1uM” value rises from 6.56% to 14.1%.

First: C[C@@H](C(=O)Nc1ccc2ccccc2c1)[C@@H]1C[C@@]1(C)[C@@H](NC(=O)OCc1ccccc1)c1ccccc1
Second: O=C(Nc1ccccc1SCC1CSc2nc3ccccc3c(=O)n21)c1ccccc1 (centres unmarked)
The “hERG current change (%, negative = inhibition) at 1uM” value of the first is higher: 14.3% for the first, -24.7% for the second.

Compared with `CCOC(=O)C1=C(CSc2nncn2C)NC(=O)NC1c1cc(OCC)ccc1OCC` (centres unmarked), `CCOC(=O)c1c(CSc2ccccc2)n(C)c2cc(Br)c(O)c(CN(C)C)c12` is lower in “hERG current change (%, negative = inhibition) at 1uM” value: 5.34% for the first, -3.17% for the second.

Going from `Cc1ccc(NC(=O)CSc2nnc(Cn3cnc4ccccc43)o2)c(C)c1` to `CCCN(CC1CC1)C(=O)CSc1nnc(-c2cc(-c3cccs3)nc3ccccc23)o1`, the “hERG current change (%, negative = inhibition) at 1uM” value falls from 20.5% to 6.71%.

Going from `Cc1cccc(C)c1N(CC(=O)N1CCCC1)S(C)(=O)=O` to `CS(=O)(=O)N(CC(=O)N1CCN(Cc2ccccc2)CC1)c1cccc([N+](=O)[O-])c1`, the “hERG current change (%, negative = inhibition) at 1uM” value falls from 16.2% to -73.1%.

Compared with `CS(=O)(=O)N(CC(=O)N1CCc2ccccc2C1)c1ccc(Br)cc1`, `O=C(c1cccc([N+](=O)[O-])c1)N1CCN(C/C=C/c2ccccc2)CC1` is lower in “hERG current change (%, negative = inhibition) at 1uM” value: 13.4% for the first, -21% for the second.

Compared with `CCNC(=O)CN(C1CCCCC1)S(C)(=O)=O`, `O=[N+]([O-])c1ccc(C(O)CN2CCOCC2)cc1` (centres unmarked) is higher in “hERG current change (%, negative = inhibition) at 1uM” value: 1.29% for the first, 18.6% for the second.

Compared with `CCOC(=O)c1c(CSc2ccc(C)cc2)n(C)c2cc(Br)c(O)c(CN(C)C)c12.Cl.O`, `CCOC(=O)c1c(CSc2ccsc2)n(C)c2cc(Br)c(O)c(CN(C)C)c12.Cl` is lower in “hERG current change (%, negative = inhibition) at 1uM” value: 18% for the first, -88.5% for the second.

Going from `O=C(Nc1ccccc1SCC1CSc2nc3ccccc3c(=O)n21)c1cccc(Cl)c1` (centres unmarked) to `Cc1cccc(C(=O)Nc2ccccc2SCC2CSc3nc4ccccc4c(=O)n32)c1` (centres unmarked), the “hERG current change (%, negative = inhibition) at 1uM” value falls from -49.6% to -66.5%.

Compared with `Nc1ccccc1SCC1CSc2nc3ccccc3c(=O)n21` (centres unmarked), `O=C(Nc1ccccc1SCC1CSc2nc3ccccc3c(=O)n21)c1ccccc1Cl` (centres unmarked) is lower in “hERG current change (%, negative = inhibition) at 1uM” value: -7.26% for the first, -53.2% for the second.

Going from `Cc1ccc(C(=O)Nc2ccccc2SCC2CSc3nc4ccccc4c(=O)n32)cc1` (centres unmarked) to `O=[N+]([O-])c1ccc(C(O)CN2CCN(c3ccccc3)CC2)cc1` (centres unmarked), the “hERG current change (%, negative = inhibition) at 1uM” value rises from -39% to -2.31%.

Going from `O=C(/C=C/c1cccc([N+](=O)[O-])c1)N1CCN(C(=O)c2ccco2)CC1` to `O=C(c1cccc([N+](=O)[O-])c1)N1CCN(C(=O)c2ccco2)CC1`, the “hERG current change (%, negative = inhibition) at 1uM” value rises from -53.4% to 0.101%.

First: O=[N+]([O-])c1ccc(C(O)CN2CCN(C/C=C/c3ccccc3)CC2)cc1 (centres unmarked)
Second: CS(=O)(=O)c1ccc(-n2nnc3ccccc32)c([N+](=O)[O-])c1
The “hERG current change (%, negative = inhibition) at 1uM” value of the first is lower: -85.5% for the first, 10.8% for the second.
